According to PubChem BioAssay AID738 (SRMLSC, 2007):
Out of some 98,000 compounds screened, about 4,900 (5%) were called active. The sample holds actives, similar compounds and a random draw of the others, so the mix is not that of the screen. A number with no mark means an inactive call. Rule as the data show it: active = inhibition above about 30%; inactive = the rest.

Assay: growth inhibition of yeast control strain, primary screen, counter-screen for post-Golgi transport modulator project (AID 738)
Details: efflux-deficient yeast background strain, growth absorbance A615, 16 h; at 10 µM; active compounds read high

Compound	inhibition
Cc1ccc(NC(=O)N2CCC(C(=O)NCc3ccc(F)cc3)CC2)cc1	1.66%
CCOC(=O)C1CN(S(=O)(=O)c2ccc(F)cc2)C1	-2.08%
Cc1ccccc1OCc1nnc(SCC(=O)N2c3ccccc3Sc3ccc(Cl)cc32)o1	5.3%
CC(C)(C)NC(=O)NC(=O)COC(=O)Cn1c(C(F)(F)F)nc2ccccc21	2.81%
CNC(=S)N1N=C(c2ccccc2)CC1c1ccc(Br)cc1 (stereo not drawn)	80.4% (active)
C/C=C/C(=O)OCC(=O)Nc1ccc(F)cc1Cl	3.31%
Cn1nnnc1SCC(=O)Nc1ccccc1C(=O)NC1CC1	2.02%
O=C(c1ccc(F)cc1)c1c[nH]c(C(=O)NCc2cccnc2)c1	1.34%
O=C(COC(=O)C12CC3CC(CC(C3)C1)C2)NCc1ccco1	17.3%
CN(CC#CCC(c1ccccc1)c1ccccc1)C(C)(C)C	15.3%
CCOc1cc2[nH]c(=S)n(CCCN3CCCC3=O)c(=O)c2cc1OCC	35.1% (active)
COc1cc(OC)c(NC(=O)c2ccc(Br)o2)cc1Cl	2.65%
COc1ccc(C(C(=O)NCc2ccccc2)N(Cc2cccs2)C(=O)c2cnccn2)cc1 (stereo not drawn)	7.02%
Cc1ccc(C(=O)Nc2ccccc2C(=O)NC2CCCCC2)cc1S(=O)(=O)N1CCOCC1	36.2% (active)
O=S(=O)(c1cnccc1N1CCN(/N=C/c2ccc(Br)cc2)CC1)N1CCCCC1	-4.38%
CNC(=O)CSc1nnnn1-c1ccc(C)cc1C	24.1%
CCS(=O)(=O)n1nc(-c2ccccc2)nc1SCc1ccccc1	31.2% (active)
Clc1ccc(C2CC(c3cccs3)n3ncnc3N2)cc1Cl (stereo not drawn)	43% (active)
CC(=O)Nc1ccccc1C(=O)C(=O)Nc1ccc(F)cc1	4.22%
Cc1c(C(=O)OC(C)C)sc(NC(=O)c2cccnc2)c1C#N	11.5%

Compound	inhibition
COc1ccc(C(=S)Nc2ccccc2)cc1	-2.5%
Cc1ccc(C(=O)c2c(NC(=O)c3ccncc3)sc3c2CCCC3)cc1	65.8% (active)
Cc1nnc(SCC(=O)N2CCc3ccccc3C2)s1	1.25%
Cc1cc(/C=C2/SC(=O)N(CC(=O)OC(C)C)C2=O)c(C)n1C	-3.79%
Cc1ccc(-n2c(C)cc(/C=C(\C#N)C(=O)NCC3CCCO3)c2C)cc1 (stereo not drawn)	10.8%
CSc1ccc(C#N)cc1NC(=O)c1cccc(Cl)c1	15.8%
Clc1ccc(COn2c(-c3ccc(Cl)cc3Cl)nc3ncccc32)cc1	66.1% (active)
Cc1ccc(-c2noc(CSc3nnc(-c4ccncc4)n3-c3ccc(F)cc3)n2)cc1	38.4% (active)
O=[N+]([O-])c1cccc(-c2nnc3c4ccccc4c4ccccc4n23)c1	6.93%
Cc1cccc(C(=O)Nc2ccccc2-c2nnn(CC(=O)Nc3ccc4c(c3)OCCO4)n2)c1	6.95%
CCC(=O)c1c[nH]c(C(=O)NCC2CCCO2)c1 (stereo not drawn)	-1.27%
CCC(=O)c1ccc(OCC(O)CN2C(=O)NC(C)(C)C2=O)cc1 (stereo not drawn)	7.58%
CCOc1ccc(S(=O)(=O)Nc2nc3cc(OC)ccc3s2)cc1	2.89%
O=C(COc1ccc(/C=N/NS(=O)(=O)c2ccccc2)cc1)NCCc1ccccc1	5.69%
Cn1nc([N+](=O)[O-])nc1Sc1ccc(C(C)(C)C)cc1	11.6%
Cc1cc(OC(=O)c2c(Cl)cccc2Cl)nc(C)n1	3.63%
CCOC(=O)N1CCN(C(=O)C2CCN(c3ncnc4c3sc3cccc(F)c34)CC2)CC1	2.07%
CC1C/C(=N/NC(=O)c2cccs2)CC(C)(C)C1 (stereo not drawn)	9.76%
Cc1ccc(-n2nc(N)c3c(=O)oc(N(C)C)nc32)cc1	33.1% (active)
O=C(COC(=O)c1n[nH]c2ccccc12)NCc1ccccc1	4.29%

Compound	inhibition
Cc1nn(-c2ncc(C(F)(F)F)cc2Cl)c(=O)n1-c1ccccc1	10.2%
FC(F)(F)c1cccc(NC(=S)Nc2cccc(Cl)c2)c1	35.1% (active)
CON(C)S(=O)(=O)c1ccc2c(c1)NC(=O)C1CCCN21 (stereo not drawn)	-2.22%
CCOC(=O)CSC1=C(C#N)C(c2sccc2C)CC(=O)N1 (stereo not drawn)	11.5%
COc1ccc(NC(=S)N2N=CCC2c2ccccc2)cc1 (stereo not drawn)	10.8%
COC(=O)c1[nH]c2ccccc2c1NC(=O)CN1CCCc2ccccc21	43.4% (active)
CCCCOC(=O)c1ccc(N2C(=O)CC(N3CCN(C/C=C/c4ccccc4)CC3)C2=O)cc1 (stereo not drawn)	30.1% (active)
COc1cc(OC)cc(C(=O)NC2CCN(C(=O)N3c4ccccc4Sc4ccccc43)CC2)c1	4.32%
O=C(COc1ccccc1F)NC1CC1	-0.64%
CCOC(=O)N1CCN(C(=O)c2ccc(S(=O)(=O)c3ccc(C)cc3)c(NC(C)=O)c2)CC1	7.81%
Cc1ccc(-c2nnc(-n3nnc4ccccc43)c3ccccc23)cc1	12%
Cc1n[nH]c(=O)n1-c1ccc(Oc2ccccc2)cc1	20.1%
CS(=O)(=O)c1sc2nc(-c3ccccc3)cc(-c3ccccc3)c2c1N	10.9%
COc1cccc(NC(=O)c2nn(C34CC5CC(CC(C5)C3)C4)cc2[N+](=O)[O-])c1	26.5%
CCOC(=O)N1CCN(C(=O)c2ccc(CN(c3ccc(C)c(C)c3)S(C)(=O)=O)cc2)CC1	3.07%
O=C(CSc1nnnn1-c1ccc2c(c1)CCC2)Nc1ccc2c(c1)OCCO2	39.2% (active)
Nc1c(-c2cccc(Cl)c2)cnn1-c1cccc([N+](=O)[O-])c1	4.05%
CCOc1ccc(N=C2SC(C(=O)O)CC(=O)N2C)cc1 (stereo not drawn)	-1.43%
